{"source": "PubChem BioAssay AID720596", "about": "(The Scripps Research Institute Molecular Screening Center, 2013)", "note": "About 1,600 (0.43%) of roughly 370,000 compounds were called active. The full list was thinned out, with actives kept by preference. Values without a mark were called inactive. No stated cut-off is given here; in the data, active means inhibition above about 24%; inactive means the rest.", "data": [{"target": "Major prion protein (Homo sapiens) (UniProt P04156)", "test": "inhibitors of human cell surface prion protein PrPC, primary screen, cell-based, TR-FRET (AID 720596); further: 0% = median of the test wells and 100% = reference compound wells", "settings": "TR-FRET read-out, at 13.8 µM, active compounds read high", "values": [{"smiles": "O=C(CN1C(=O)C2C3C=CC(C3)C2C1=O)Nc1nc(-c2ccccn2)cs1", "note": "(stereo not drawn)", "inhibition": "2.72%"}, {"smiles": "COc1ccc(Cl)cc1NC(=O)COc1ccc2c(c1)OCO2", "inhibition": "0.61%"}, {"smiles": "CN1/C(=C\\C(=O)c2oc3ccccc3c2N)C(C)(C)c2ccccc21", "inhibition": "51.8% (active)"}, {"smiles": "CC(=O)NC(NC(=S)Nc1c(C)n(C)n(-c2ccccc2)c1=O)C(Cl)(Cl)Cl", "note": "(stereo not drawn)", "inhibition": "-1.39%"}, {"smiles": "COc1ccc(-c2cc(C(F)(F)F)nc(SCCC(=O)NCc3ccco3)n2)cc1", "inhibition": "-0.14%"}, {"smiles": "COc1ccc(CN2CCC(c3nc4ccc(Cl)cc4[nH]3)CC2)cc1", "inhibition": "-13.1%"}, {"smiles": "Cc1c(C(=O)NCCN(C)C)oc2ccc(S(=O)(=O)N3CCCC3)cc12", "inhibition": "1.49%"}, {"smiles": "O=C(COC(=O)c1ccccc1SCC(=O)NC1CCCCC1)NC1CCCCC1", "inhibition": "52.2% (active)"}, {"smiles": "Cc1[nH]n(-c2ccccc2)c(=O)c1/C=N/NC(=O)c1ccoc1C", "inhibition": "43.4% (active)"}, {"smiles": "COc1ccc(Cn2cccc(NC(=O)Nc3ccc(C#N)cc3)c2=O)cc1", "inhibition": "4.26%"}, {"smiles": "Clc1ccc(-c2cc(COc3ccccc3)no2)cc1Cl", "inhibition": "-6.65%"}, {"smiles": "CN(C)CCNC(=O)c1ccc(Cl)c2cc3ccccc3nc12", "inhibition": "34.5% (active)"}, {"smiles": "CCOC(=O)C1CCN(C(=O)COc2cc(C)c(Br)c(C)c2)CC1", "inhibition": "0.57%"}, {"smiles": "CCN(C(=O)[C@@H](C1CC1)[C@@H](O)c1ccc2ccccc2c1)c1ccccc1", "inhibition": "-3.85%"}, {"smiles": "CC(=O)c1sc2nc(SCC(=O)N3CCCCC3)[nH]c(=O)c2c1C", "inhibition": "34.2% (active)"}, {"smiles": "COc1cccc2sc3cc(NCC[C@@H]4CCCN4C)ccc3c(=O)c12", "inhibition": "44.1% (active)"}, {"smiles": "COC(=O)Cc1[nH]n(-c2nc3ccccc3s2)c(=O)c1C(C)=Nc1ccc(OC)cc1", "inhibition": "32.6% (active)"}, {"smiles": "NC(=O)COc1ccc(NC(=O)c2ccccc2-c2ccccc2)cc1", "inhibition": "2.41%"}, {"smiles": "CN1/C(=C\\C=C2\\N=C(c3ccc(F)cc3)OC2=O)C(C)(C)c2ccccc21", "inhibition": "9.17%"}, {"smiles": "Cc1ccc(SC(CC(=O)c2ccc(C(C)(C)C)cc2)C(=O)O)cc1", "note": "(stereo not drawn)", "inhibition": "-2%"}, {"smiles": "CCc1c(C)nc2cc(-c3cccs3)[nH]n2c1=O", "inhibition": "37.9% (active)"}, {"smiles": "O=C(CCN1CCCO1)N1CCCC(N2CCN(c3cccc(C(F)(F)F)c3)CC2)C1", "note": "(stereo not drawn)", "inhibition": "1.86%"}, {"smiles": "Cc1nc(NC(=O)CCC(=O)O)sc1C(=O)N(C)C", "inhibition": "0.26%"}, {"smiles": "Cc1ccc(C)c2[nH]c(=O)c(CCNC(=O)c3cccs3)cc12", "inhibition": "1.05%"}, {"smiles": "CCN(Cc1ccncc1)C(=S)Nc1ccccc1C", "inhibition": "0.38%"}, {"smiles": "O=C(COC(=O)c1cccc(Cl)c1Cl)NC1CCCCCC1", "inhibition": "4.24%"}, {"smiles": "Cc1cc2ccccc2n1CCNC(=O)COc1ccc2ccccc2c1", "inhibition": "45.2% (active)"}, {"smiles": "CCCCCn1nnnc1-c1nc2cc3ccccc3cc2[nH]c1=O", "inhibition": "-2.3%"}, {"smiles": "CC(=O)c1c(C)[nH]c(C(=O)OCC(=O)Nc2c(C)n(C)n(-c3ccccc3)c2=O)c1C", "inhibition": "6.5%"}, {"smiles": "O=C(Cn1nnc(-c2ccccc2)n1)NC(=O)NC1CCCC1", "inhibition": "1.46%"}, {"smiles": "CCC(C)NC(=O)c1nn(C)c(=O)c2ccccc12", "note": "(stereo not drawn)", "inhibition": "-2.76%"}, {"smiles": "COc1ccc(-n2nnnc2SCc2nc(N)nc(N3CCOCC3)n2)cc1", "inhibition": "2.17%"}, {"smiles": "CCNC(=O)Nc1ccc(S(=O)(=O)Nc2cnc(C)nc2C)cc1", "inhibition": "-5.43%"}, {"smiles": "COC(=O)[C@]12C[C@H](CC(=O)NCc3ccc(C)o3)C(=O)N(CCC3=CCCCC3)C1=C[C@H](C(C)(C)C)O[C@@H]2C", "inhibition": "7.81%"}, {"smiles": "N#Cc1ccccc1Sc1ccccc1C(=O)OCC(=O)NC1CCCCC1", "inhibition": "-7.2%"}, {"smiles": "Cc1nnc(NC(=O)CCC(=O)N2CCC(C)CC2)s1", "inhibition": "-8.95%"}, {"smiles": "N#Cc1c(-c2ccc(F)cc2)cc(C2CC2)nc1SCC(=O)c1cccs1", "inhibition": "8.6%"}, {"smiles": "CCCCC(CC)CNCc1cccn1CCN1CCOCC1", "note": "(stereo not drawn)", "inhibition": "-0.03%"}, {"smiles": "O=C1CCCC2=C1C(c1cccs1)CC(=O)N2c1ccc(F)cc1", "note": "(stereo not drawn)", "inhibition": "0.75%"}, {"smiles": "Cc1ccc(SCC(=O)NNC(=O)c2ccc(S(C)(=O)=O)cc2)cc1", "inhibition": "-1.94%"}, {"smiles": "O=C(CCn1nnnc1CN1CCOCC1)N1CCC(c2ccccc2Cl)C1", "note": "(stereo not drawn)", "inhibition": "1.76%"}, {"smiles": "Cc1ccc(NC(=O)c2sc3nc(N)c(C#N)cc3c2N)cc1", "inhibition": "29.7% (active)"}, {"smiles": "Cc1cccc(C(=O)C(O)(c2ccccc2)C2CCCCC2=O)c1", "note": "(stereo not drawn)", "inhibition": "-5.23%"}, {"smiles": "C=CCn1c(SCC(=O)c2c(N)n(C)c(=O)n(C)c2=O)nc2sc(CC)cc2c1=O", "inhibition": "2.42%"}, {"smiles": "COc1ccc2ccccc2c1CNc1nnnn1C", "inhibition": "-6.2%"}, {"smiles": "CCCCn1c(SCc2ncc(-c3ccccc3)o2)nc2cc(S(N)(=O)=O)ccc21", "inhibition": "2.37%"}, {"smiles": "Cc1ccc(NS(=O)(=O)c2cccs2)cc1S(=O)(=O)N1CCCCCC1", "inhibition": "2.21%"}, {"smiles": "Cc1ccc(-c2nc3ccccc3c(=O)n2-c2ccc(Br)cn2)cc1", "inhibition": "0.03%"}, {"smiles": "CCN(CC(=O)NCc1cccs1)C(=O)/C=C/c1ccc(C)cc1", "inhibition": "-4.17%"}, {"smiles": "CCc1nc(SCC(=O)NNC(=O)c2ccc(C)cc2)c2ccccc2n1", "inhibition": "97.6% (active)"}, {"smiles": "C=CCn1c(=S)[nH]c2scc(-c3ccco3)c2c1=O", "inhibition": "4.26%"}, {"smiles": "O=C(NC1CCCC1)C1c2ccccc2OCC(=O)N1CC(F)(F)F", "note": "(stereo not drawn)", "inhibition": "1.68%"}, {"smiles": "CCCc1nc(SCC(=O)Nc2ccc(S(=O)(=O)N(C)C)cc2)c2ccccc2n1", "inhibition": "52.8% (active)"}, {"smiles": "Cc1c(NC(=O)CN2C(=O)C(=O)N(Cc3ccccc3)C2=O)c(=O)n(-c2ccccc2)n1C", "inhibition": "-0.02%"}, {"smiles": "CC(C)(C)c1ccc(C(=O)Nc2cc(Cl)c(Br)cc2C(=O)O)cc1", "inhibition": "21%"}, {"smiles": "COc1ccc(OC)c(NC(=O)c2cc(-c3cc(F)ccc3OCC3CCCO3)n[nH]2)c1", "note": "(stereo not drawn)", "inhibition": "84.9% (active)"}, {"smiles": "CCCN(C(=O)CSc1nnc(N)s1)c1c(N)n(Cc2ccccc2)c(=O)[nH]c1=O", "inhibition": "-0.1%"}, {"smiles": "COc1ccc(S(=O)(=O)N2CCOCC2)cc1NC(=O)CSc1nnc(NC2CC2)s1", "inhibition": "7.4%"}, {"smiles": "CN(CCC(=O)Nc1cc(S(=O)(=O)N(C)C)ccc1Cl)CC(=O)Nc1ccc(F)cc1", "inhibition": "-6.03%"}, {"smiles": "Fc1ccc2[nH]c3c(N4CCSCC4)ncnc3c2c1", "inhibition": "40.8% (active)"}, {"smiles": "Cc1ccnc(NC(=O)C2CCN(S(=O)(=O)c3c(C)c(C)cc(C)c3C)CC2)c1", "inhibition": "28.1% (active)"}, {"smiles": "N#C/C=C1\\Sc2ccccc2C(=O)N1CC(=O)N1CCN(S(=O)(=O)c2ccccc2)CC1", "inhibition": "59.8% (active)"}, {"smiles": "COc1ccc(/C=C/CN2CCCC(C(=O)c3cc(F)ccc3F)C2)cc1", "note": "(stereo not drawn)", "inhibition": "3.26%"}, {"smiles": "CC(=O)c1nc(N2C(=O)C3CC=C(C)CC3C2=O)sc1C", "note": "(stereo not drawn)", "inhibition": "38.2% (active)"}, {"smiles": "CCc1c(N=O)c(-c2ccccc2)n(O)[n+]1[O-]", "inhibition": "-1.69%"}, {"smiles": "CC(=O)N1C[C@@H](CO)[C@@H](N(C)C(=O)c2ccco2)C[C@H]1c1ccccc1", "inhibition": "-3.63%"}, {"smiles": "O=C(COC(=O)c1cc2c(s1)CCCC2)NCc1ccccc1Cl", "inhibition": "0.1%"}, {"smiles": "CC(C)C(=O)N1CCC2(CC1)Oc1ccc(F)cc1C(=O)C21CC(c2ccccc2)=NO1", "note": "(stereo not drawn)", "inhibition": "-0.07%"}, {"smiles": "CC(C)(C)NC(=O)NC(=O)COC(=O)C1(C)CC1(Cl)Cl", "note": "(stereo not drawn)", "inhibition": "-0.21%"}, {"smiles": "Cc1ccc(OC(=O)c2c(C)nn(-c3ccccc3)c2C)cc1", "inhibition": "4.97%"}, {"smiles": "COCn1c(C(O)c2ccccc2)cc2ccccc21", "note": "(stereo not drawn)", "inhibition": "6.96%"}, {"smiles": "Cn1cc(CN2CCCCC2c2ccccn2)c(-c2ccc3c(c2)OCCO3)n1", "note": "(stereo not drawn)", "inhibition": "-3.25%"}, {"smiles": "C=CCOc1cccc(C2C(C(=O)c3ccc(C)o3)=C(O)C(=O)N2CCN2CCOCC2)c1", "note": "(stereo not drawn)", "inhibition": "-10.8%"}, {"smiles": "CCC(C)N(C(=O)COC(=O)c1nc(Cl)ccc1Cl)C1CCS(=O)(=O)C1", "note": "(stereo not drawn)", "inhibition": "5.66%"}, {"smiles": "O=C(CCCCCN1C(=O)C2C3C=CC(C3)C2C1=O)Nc1ccccc1", "note": "(stereo not drawn)", "inhibition": "3.7%"}, {"smiles": "O=C(Nc1ccc(C2CC2(Cl)Cl)cc1)c1cccc([N+](=O)[O-])c1", "note": "(stereo not drawn)", "inhibition": "25.6% (active)"}, {"smiles": "O=C(Nc1ccc(Cl)cc1)c1cc2nc(C3CC3)cc(C(F)(F)F)n2n1", "inhibition": "-1.38%"}, {"smiles": "CCN(c1ccccc1)S(=O)(=O)c1ccc2[nH]c(=O)[nH]c2c1", "inhibition": "-6.81%"}, {"smiles": "COc1cc2c(cc1OC)C(=O)NCC(C)(C)O2", "inhibition": "6.88%"}, {"smiles": "N#Cc1ccc(OCC(=O)Nc2nc(-c3ccccn3)cs2)cc1", "inhibition": "32.4% (active)"}, {"smiles": "O=C(CSc1nc2c(c(=O)[nH]1)CCCC2)N1CCCCC1", "inhibition": "3.4%"}, {"smiles": "CCOc1ccccc1OCCCNCc1ccccc1", "inhibition": "-4%"}, {"smiles": "CCCOc1ccc(C2C(C(=O)c3ccc(C)o3)=C(O)C(=O)N2CCCn2ccnc2)cc1", "note": "(stereo not drawn)", "inhibition": "39.3% (active)"}, {"smiles": "CCOc1ccc(CCNC(=O)C2CCN(c3ccc(N4CCOCC4)nn3)CC2)cc1OCC", "inhibition": "-16.1%"}, {"smiles": "CCc1cc(-c2n[nH]c(=S)n2CC(C)C)cs1", "inhibition": "-0.39%"}, {"smiles": "Cc1ccc(C(=O)Nc2ccccc2-c2ccccc2)cc1S(=O)(=O)Nc1ccccc1", "inhibition": "25.5% (active)"}, {"smiles": "CCN(Cc1ccccc1)C(=O)CN1C(=S)NC(C)(C)CC1C", "note": "(stereo not drawn)", "inhibition": "6.01%"}, {"smiles": "C=CCN(c1ccccc1C(=O)NCC(=O)OCC)S(=O)(=O)c1ccc(C)cc1", "inhibition": "5.82%"}, {"smiles": "O=C(Cn1c(-c2cscn2)nc2ccccc21)Nc1ccc(Cl)cc1", "inhibition": "16.8%"}, {"smiles": "CCOc1ccc(C(CC(=O)O)n2cnnn2)cc1OC", "note": "(stereo not drawn)", "inhibition": "-3.65%"}, {"smiles": "CC(=O)c1ccc(NC(=O)c2sc3nc4n(c(=O)c3c2C)CCCCC4)cc1", "inhibition": "7.05%"}, {"smiles": "CCCn1c(=S)[nH]c2ccc(C(F)(F)F)cc21", "inhibition": "12.2%"}, {"smiles": "CC(C)CCN1CCC(C)(NC(=O)c2ccccc2)C1=O", "note": "(stereo not drawn)", "inhibition": "-6.7%"}]}]}
